# Source: PubChem (several laboratories)
# In the library only some 1.3% were active in any assay of this set; here they are far more common.
# Beta2AR agonist = activates human beta-2 adrenergic receptor causing internalization; Am2.2-beta2AR cells, FAP receptor internalization, flow cytometry; response, % (test concentration not listed); AID 504454; 0.43% of 340,000 active;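 active = response above a set limit, near 3 SD of response in nonfluorescent compounds, cut at about 42% in these data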
# Target sequence (P07550 whole entry, looked up): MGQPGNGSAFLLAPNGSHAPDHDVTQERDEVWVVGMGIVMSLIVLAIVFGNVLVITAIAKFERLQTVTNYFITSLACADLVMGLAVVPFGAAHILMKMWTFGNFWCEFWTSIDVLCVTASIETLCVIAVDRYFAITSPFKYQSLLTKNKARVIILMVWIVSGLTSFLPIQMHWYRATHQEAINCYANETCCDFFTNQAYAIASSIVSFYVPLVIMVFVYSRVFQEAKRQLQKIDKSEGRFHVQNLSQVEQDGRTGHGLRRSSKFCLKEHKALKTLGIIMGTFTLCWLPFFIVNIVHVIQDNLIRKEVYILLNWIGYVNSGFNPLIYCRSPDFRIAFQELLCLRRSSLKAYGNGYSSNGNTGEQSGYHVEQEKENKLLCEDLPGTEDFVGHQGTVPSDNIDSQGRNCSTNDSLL
# NTR1 agonist = activates human neurotensin receptor 1. NTR1-U2OS beta-arrestin-GFP spot imaging, agonist mode. P30989. activation, % at 20 µM. 0.17% of 330,000 active. AID 493036;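 active = activation at or above 40% of the spot to cytoplasm intensity ratio, with at least 20 cells analyzed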;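 also: 0% = DMSO without peptide and 100% = 100 nM NTR1 peptide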
# VLA-4 inh = inhibition in a human VLA-4 binding assay. P13612. VLA-4 expressing cells, ligand binding flow cytometry. inhibition, % (about 7 µM as worked out from the volumes in the protocol). 0.2% of 330,000 active; in the data active = inhibition above about 50%
# Bfl-1 A1 inh = inhibitors of the anti-apoptotic protein A1, read as caspase activation; 0.066% of 330,000 active; MEF A1-2A-BIM cells, Caspase-Glo 3/7 luminescence, 3 h; percent of clofoctol response, vehicle zero; AID 2462; caspase activation, % (no concentration beside the values);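 active = over half of replicate activation scores above 10%, or exactly half above 10 with the replicate mean above 10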
# GRK2 inh = human GRK2 inhibition via aptamer displacement; P25098; AID 488847; bead flow cytometry, FAM-aptamer displacement from GRK2; inhibition of aptamer binding, % at 10 µM; 0.59% of 330,000 active;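 active = inhibition of aptamer binding above 40%, roughly 3 SD of noise, on plates passing a quality check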;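 also: median bead fluorescence of bound FAM aptamer so fluorescent compounds give negative values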
# GRK2 CP1 = human GRK2 inhibition confirmation, cherry pick 1 | shares compounds with GRK2 inh | bead-bound GRK2, FAM-aptamer displacement, flow cytometry | aptamer displacement, % at 10 µM | 4% of 2,000 active;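 active = aptamer displacement above 40%, near three times the noise of non-fluorescent compounds, on plates passing quality checks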;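 also: negative values mostly reflect intrinsic compound fluorescence rather than true enhancement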
# FAM quench CP1 = counter-screen for GRK2 aptamer inhibitors: fluorescent aptamer quenchers | shares compounds with GRK2 inh | Carboxyfluorescein RNA aptamer on beads, flow cytometry quenching; active compounds read low | fluorescence response (% of DMSO), % at 10 µM | 2,000 tested, under 10 active | AID 504580;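 active = compounds that quench the bead-bound fluorescent RNA probe, cutting fluorescence to under half of the solvent control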;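 also: counterscreen run without GRK2 so only probe quenching by compound is measured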
# GRK2 confirm 2 = human GRK2 inhibition confirmation, cherry pick 2. bead-bound GRK2, FAM-aptamer displacement, flow cytometry. shares compounds with GRK2 inh. 360 tested, under 10 active. inhibition of aptamer binding, % at 10 µM;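 active = inhibition of aptamer binding above 40%, about triple the noise seen with nonglowing compounds, on plates passing quality control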;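 also: negative values mostly come from compounds that fluoresce themselves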
# FAM quench CP2 = quenches fluorescent RNA aptamer, GRK2 hit artifact | shares compounds with GRK2 inh | carboxyfluorescein RNA aptamer beads, flow cytometry quenching; active compounds read low | fluorescence response vs DMSO, % at 10 µM | 360 tested, under 10 active;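 active = response vs DMSO under 50%, meaning signal dropped by over half, treated as fluorescence quencher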;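 also: labelled aptamer on streptavidin beads without GRK2 as a quench counter-screen; 100% = bead fluorescence of DMSO wells and lower means quenching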
# Numbers without * were called inactive; . = no result shown.
SMILES,Beta2AR agonist,NTR1 agonist,VLA-4 inh,Bfl-1 A1 inh,GRK2 inh,GRK2 CP1,FAM quench CP1,others
Cc1cccc(C)c1-n1c(C)nn(-c2ncc(C(F)(F)F)cc2Cl)c1=O,-5,0,1,0,90*,2,96,
C=CCNC(=O)/C(C#N)=C/c1c(N2CCCCCC2)nc2ccccn2c1=O,3,1,0,0,1,.,.,
O=C(c1ccc(=O)oc1)N1CCCc2ccccc21,6,1,-5,0,42*,7,106,
COCCNC(=O)c1ccc(Cl)c(S(=O)(=O)Nc2cccc(C)c2C)c1,-11,4,-10,0,65*,.,.,GRK2 confirm 2=22;FAM quench CP2=99
COC(=O)C(CC(=O)c1ccc(Br)cc1)n1cccn1 (stereo unspecified),1,1,-15,1,3,.,.,
O=C1C2CC=CCC2C(=O)N1Cc1ccccc1Cl (stereo unspecified),-1,0,7,-1,42*,.,.,GRK2 confirm 2=19;FAM quench CP2=112
Cc1cc(C)cc(NC(=O)COC(=O)c2ccc3c(c2)OCCO3)c1,-2,-2,-7,-1,100*,-3,102,
COc1ccc(C2CC(c3ccccc3)=NN2c2ccc(S(N)(=O)=O)cc2)cc1 (stereo unspecified),-1,23,7,1,3,.,.,
CC(C)Oc1ccc(NC(N)=O)cc1,9,-2,13,0,89*,-2,102,
CCN(CC)C(=O)COc1ccc(-c2nnc(Nc3ccc(OC)c(C(=O)NC)c3)c3ccccc23)cc1,7,0,9,1,0,.,.,
CCCc1ccc(OCc2ccc(C(=O)N3CCSCC3)o2)cc1,4,2,5,0,0,.,.,
Cc1ccc(N2C(=O)[C@@H]3C(C(=O)CN4C(=O)c5ccccc5C4=O)=NN[C@@H]3C2=O)c(C)c1,-1,-1,20,0,41*,3,100,
CCN(CC(=O)NC1CCS(=O)(=O)C1)C(=O)c1cc(OC)c(OC)c(OC)c1 (stereo unspecified),-2,-2,28,0,60*,-1,95,
CSc1ccccc1NC(=O)N1CCCC(C(=O)c2ccc3c(c2)OCO3)C1 (stereo unspecified),-5,2,7,0,95*,-1,96,
Cc1nc(CN2CCOCC2)cc(=O)[nH]1,3,-2,21,0,48*,1,101,
CC(=O)Nc1cc([N+](=O)[O-])ccc1N1CCOCC1,-6,0,-2,0,1,.,.,
COc1ccc(Cc2nnc(SC)[nH]c2=O)cc1OC,-2,1,13,0,51*,-1,98,
COC(=O)C1CC(c2c(OC)cc(OC)cc2OC)=NO1 (stereo unspecified),9,-1,8,0,0,.,.,GRK2 confirm 2=17;FAM quench CP2=99
CCOCCCNC(=O)C1(O)c2cc(Br)ccc2NC(=O)N1c1ccc(CC)cc1 (stereo unspecified),-8,0,7,4,0,.,.,
COc1ccc(CCC(C)N(C)Cc2ccccc2)cc1 (stereo unspecified),-5,2,2,1,37,0,93,
COc1cc(CNCCc2ccc(S(N)(=O)=O)cc2)ccc1OCC(=O)NC1CCCCC1,-7,0,12,-1,1,.,.,
O=C1CCC(C(=O)N2CCc3c(Cl)cccc3C2)CN1CCCN1CCOCC1 (stereo unspecified),-6,0,-4,0,1,.,.,
CCCCCn1c(CN2CCCCC2CC)nc2c1c(=O)n(C)c(=O)n2C (stereo unspecified),3,0,6,0,0,0,101,
COc1ccc(O)c(/C=N/NC(=S)Nc2cccc(S(=O)(=O)N(C)C)c2)c1,0,.,9,0,2,.,.,
Cc1cc(C(F)(F)F)nc(SCC(=O)Nc2ccccc2)n1,-13,-2,1,1,0,.,.,
COc1ccc(S(=O)(=O)N2CCOCC2)cc1NC(=O)COc1ccccc1OC,3,3,0,0,1,.,.,
O=C(c1ccccc1C(=O)N1CCN(c2ccccc2F)CC1)N1CCN(c2ccccc2F)CC1,-4,0,7,0,77*,3,97,
